Reference: PubChem BioAssay (EPA / NIEHS)
Records with an inconclusive call do not appear. The source made the active and inactive calls. The calls were made as follows, unless noted: active = hit-call score of the fitted dose curve at least 0.9, where 1 is the maximum; inactive = score below 0.9.

What was measured:
[1] = CCTE_Shafer_MEA_dev_firing_rate_mean: CCTE's Neural Network Formation Assay for Mean Firing Rate, Shafer Lab (AID 2284031)
Summary of the method: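 Primary rat cortical neurons on 48-well MEA plates, exposed from plating day 0 with dosing renewed on DIV 5 and 9. Mean well firing rate over active electrodes, recorded days 5, 7, 9, 12, summarised as trapezoidal AUC.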

[2] = CCTE_Shafer_MEA_dev_per_burst_spike_percent: CCTE's Neural Network Formation Assay for Percent of Spikes in a Burst, Shafer Lab (AID 2284032);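 also: fitted as a decrease in burst spike percentage below DMSO baseline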
Summary of the method: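 Rat primary cortical neurons on 16-electrode MEA wells, dosed from plating day 0 for 12 days with renewal on DIV 5 and 9; spikes-in-bursts percentage averaged over bursting electrodes, collapsed as AUC across days 5, 7, 9, 12; loss direction versus DMSO.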

[3] = CCTE_Shafer_MEA_dev_active_electrodes_number: CCTE's Neural Network Formation Assay for Number of Active Electrodes, Shafer Lab (AID 2284040; active = hit-call score of the fitted dose curve at least 0.9, where 1 is the maximum;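 also: potency for loss of active electrodes versus DMSO so lower counts are hits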)
Summary of the method: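 Primary rat cortical neurons on 16-electrode MEA wells, exposed from day 0 through day 12 with compound renewed at DIV 5 and 9 feeds. Active electrodes (mean firing ≥5 spikes/min) counted at DIV 5, 7, 9, 12; trapezoidal AUC across days, loss-of-signal versus DMSO.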

[4] = CCTE_Shafer_MEA_dev_burst_rate: CCTE's Neural Network Formation Assay for Burst Rate, Shafer Lab (AID 2284042)
Summary of the method: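 Primary rat cortical neurons on PEI-coated 48-well MEA plates (laminin added with cells at plating) (16 electrodes/well), exposed from plating to day 12, dosing renewed at DIV 5 and 9. Burst rate averaged over active electrodes, recorded DIV 5, 7, 9, 12, summarized as AUC; loss versus DMSO.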

[5] = CCTE_Shafer_MEA_dev_bursting_electrodes_number: CCTE's Neural Network Formation Assay for Number of Bursting Electrodes, Shafer Lab (AID 2284043; active = hit-call score of the fitted dose curve at least 0.9, where 1 is the maximum;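 also: potency is for loss of bursting electrodes relative to DMSO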)
Summary of the method: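 Primary rat cortical neurons were cultured on PEI-coated 48-well MEA plates (16 electrodes/well) and exposed from plating through day 12, with compound renewed at feeds on DIV 5 and 9. Electrodes bursting ≥1 per 2 min were counted on DIV 5, 7, 9, 12; trapezoidal AUC taken.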

[6] = CCTE_Shafer_MEA_dev_per_burst_interspike_interval: CCTE's Neural Network Formation Assay for Burst Interspike Interval, Shafer Lab (AID 2284044)
Summary of the method: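 Readout is the average time between spikes inside single-electrode bursts, taken as a well mean across bursting electrodes. Cortical neurons from rat developed networks on MEA plates under continuous 12-day exposure; recordings on days 5, 7, 9 and 12 were integrated by trapezoidal AUC.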

[7] = CCTE_Shafer_MEA_dev_burst_duration_mean: CCTE's Neural Network Formation Assay for Mean Burst Duration, Shafer Lab (AID 2284045)
Summary of the method: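 Primary rat cortical neurons on PEI-coated 16-electrode MEA wells, exposed from plating through day 12 with compound renewed at DIV 5 and 9; spontaneous activity recorded days 5, 7, 9, 12. Well-mean burst duration collapsed as trapezoidal AUC, fitted for loss versus DMSO.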

[8] = CCTE_Shafer_MEA_dev_interburst_interval_mean: CCTE's Neural Network Formation Assay for Mean Interburst Interval, Shafer Lab (AID 2284046);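 also: well-mean interburst interval of bursting electrodes as AUC over four recording days; curve fitted for decrease in interburst interval relative to DMSO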
Summary of the method: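 Recordings on days 5, 7, 9 and 12 give well-mean interburst interval across actively bursting electrodes, summarized as area under the curve. Cultures: rat cortical neurons, continuous exposure from day 0, compound renewed at feeds; decrease analyzed versus DMSO.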

[9] = CCTE_Shafer_MEA_dev_inter_network_spike_interval_mean: CCTE's Neural Network Formation Assay for Mean Inter-network Spike Interval, Shafer Lab (AID 2284047)
Summary of the method: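 Primary rat cortical neurons on 16-electrode MEA wells, exposed from plating day 0 through DIV 12, compound renewed at DIV 5 and 9 media changes. Mean interval between network-spike peaks recorded DIV 5, 7, 9, 12; collapsed as trapezoidal AUC, fitted downward versus DMSO.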

[10] = CCTE_Shafer_MEA_dev_network_spike_number: CCTE's Neural Network Formation Assay for Number of Network Spikes, Shafer Lab (AID 2284048)
Summary of the method: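 Primary rat cortical neurons were seeded at 1.5 x 10^5 cells/well on PEI-coated 16-electrode MEA wells with laminin, exposed from plating day 0, compound renewed at DIV 5 and 9. Network spikes were recorded on days 5, 7, 9, 12 and summarized as trapezoidal AUC versus DMSO.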

[11] = CCTE_Shafer_MEA_dev_network_spike_peak: CCTE's Neural Network Formation Assay for Mean Number of Electrodes in Network Spike, Shafer Lab (AID 2284049)
Summary of the method: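 Continuous 12-day exposure of rat cortical cultures, starting at plating, on MEA plates. Endpoint: electrodes participating in network-spike peaks, AUC across DIV 5–12, DMSO as negative control.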

[12] = CCTE_Shafer_MEA_dev_spike_duration_mean: CCTE's Neural Network Formation Assay for Mean Spike Duration, Shafer Lab (AID 2284051);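 also: mean network spike duration pooled as area under curve over DIV 5 to 12 recordings; potency for a decrease in mean network spike duration versus DMSO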
Summary of the method: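 Primary rat cortical neurons on 16-electrode MEA wells (PEI-coated, laminin in plating drop), exposed from plating through DIV 12 with compound renewed at DIV 5 and 9. Mean network-spike duration recorded DIV 5, 7, 9, 12; trapezoidal AUC across days, DMSO baseline.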

[13] = CCTE_Shafer_MEA_dev_network_spike_duration_std: CCTE's Neural Network Formation Assay for Standard Deviation of Network Spike Duration, Shafer Lab (AID 2284052);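 also: area under curve of spike duration SD across recording days 5 to 12; hits are decreases in network spike duration SD versus DMSO vehicle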
Summary of the method: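 Primary rat cortical neurons on PEI-coated 16-electrode MEA wells, exposed from plating day 0 through day 12 with compound renewed at DIV 5 and 9. Network spike duration SD recorded on days 5, 7, 9, 12, collapsed as trapezoidal AUC; loss-of-signal fit versus DMSO.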

[14] = CCTE_Shafer_MEA_dev_per_network_spike_spike_number_mean: CCTE's Neural Network Formation Assay for Mean Number of Spikes in a Network Spike, Shafer Lab (AID 2284053)
Summary of the method: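 Primary rat cortical neurons on 48-well, 16-electrode MEA plates were exposed from plating to DIV 12, with dosing renewed on DIV 5 and 9. Spikes per network spike (0.05 s peak window) were recorded on DIV 5, 7, 9 and 12 and collapsed as trapezoidal AUC versus DMSO.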

[15] = CCTE_Shafer_MEA_dev_per_network_spike_spike_percent: CCTE's Neural Network Formation Assay for Percent of Spikes in a Network Spike, Shafer Lab (AID 2284054)
Summary of the method: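 Primary rat cortical neurons on 16-electrode MEA wells (PEI-coated, laminin at plating), exposed from day 0 with renewal at DIV 5 and 9; spikes within 0.05 s of network-spike peaks over total spikes, AUC across days 5, 7, 9, 12.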

[16] = CCTE_Shafer_MEA_dev_LDH: CCTE's Lactate Dehydrogenase Assay for Cytotoxicity in the Neural Network Formation Assay, Shafer Lab (AID 2284068; active = hit-call score of the fitted dose curve at least 0.9, where 1 is the maximum;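 also: exposure for twelve days from plating with re-dosing on DIV 5 and 9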)
Summary of the method: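 Primary rat cortical neurons were plated on PEI/laminin MEA plates and exposed from day 0 for twelve days, with compound renewed at DIV 5 and 9. Cytotoxicity was determined by spectrophotometric LDH assay relative to DMSO.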

[17] = CCTE_Shafer_MEA_dev_mutual_information_norm: CCTE's Neural Network Formation Assay for Mutual Information Normalization, Shafer Lab (AID 2284091)
Summary of the method: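 Rat cortical cultures, 48-well MEA, continuous exposure DIV 0–12 with full media/compound change DIV 5 and 9. Readout: inter-electrode mutual information, AxIS adaptive spike detection; AUC across DIV 5/7/9/12 recordings; DMSO baseline, negative fitting direction.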

[18] = CCTE_Shafer_MEA_dev_correlation_coefficient_mean: CCTE's Neural Network Formation Assay for Mean Correlation Coefficient, Shafer Lab (AID 2284093)
Summary of the method: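 Spontaneous activity recorded on days 5, 7, 9 and 12 post-plating; pairwise spike correlations are averaged across active electrodes and collapsed to an area-under-curve. Rat cortical cultures are dosed from plating through 12 days, with compound renewed at media changes.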

[19] = UKN2_HCS_IMR90_neural_migration: University of Konstanz (UKN) Leist Lab Neural Crest Cell Migration Assay in human induced IMR90 Pluripotent Stem Cells (UKN2) (AID 2284204); conditions: actives raise or lower the signal
Summary of the method: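 iPSC-derived IMR90 neural crest cells on PLO/laminin/fibronectin were seeded around silicone stoppers; after stopper removal, migration in N2-S medium with EGF and FGF ran 24 h before 24 h chemical exposure. Calcein-AM/Hoechst high-content imaging; bidirectional fit versus DMSO.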

[20] = IUF_NPC1b_proliferation_BrdU_72hr: Leibniz Research Institute for Environmental Medicine (IUF) 72-hour Neural Progenitor Cell Bromodeoxyuridine (BrdU) Proliferation Assay (NPC1b) (AID 2284207)
Summary of the method: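 hNPC spheres (primary, GW 16-19 fetal cortex), single sphere/well, EGF+FGF medium; 72 h compound, no renewal; BrdU pulse last 16 h; luminescent ELISA; activity vs DMSO baseline; growth-factor withdrawal as positive control.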

[21] = IUF_NPC1a_proliferation_area_72hr: Leibniz Research Institute for Environmental Medicine (IUF) 72-hour Neural Progenitor Cell Proliferation Area Assay (NPC1a) (AID 2284208)
Summary of the method: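 hNPC spheres (human fetal cortex, GW 16-19), one per poly-Hema U-bottom well; EGF+FGF medium; dosed day 0, no re-dosing; 72 h, 37C, 5% CO2; phase-contrast sphere area; DMSO = baseline; minus-GF = positive ctrl.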

[22] = IUF_NPC1_viability_72hr: Viability Assessment at 72 hours in the Leibniz Research Institute for Environmental Medicine (IUF) Neural Progenitor Cell Proliferation Assay (NPC1) (AID 2284209)
Summary of the method: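 Single spheres (0.25-0.35 mm) of human fetal cortex-derived neural progenitor cells were grown in proliferation medium with EGF and FGF at 37C and 5% CO2. They were exposed for 72 h without renewal, and viability was read by alamar blue resorufin fluorescence.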

[23] = CCTE_Mundy_HCI_Cortical_Synap_Neur_Matur_NeuriteSpotCountPerNeuriteLength: CCTE's Synaptogenesis and Neurite Maturation Assay in rat cortical cells for Neurite Spot Count per Neurite Length, Mundy Lab (AID 2284210)
Summary of the method: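 Rat primary cortical cultures, glia arrested with AraC at DIV 5, were dosed with media change at DIV 7 and fixed at DIV 12. Synaptophysin puncta per MAP2-labelled neurite length were quantified by high-content imaging versus DMSO.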

[24] = CCTE_Mundy_HCI_Cortical_NOG_NeuriteCount: CCTE's Neurite Outgrowth Assay in rat cortical cells for Neurite Count, Mundy Lab (AID 2284212);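 also: cells fixed about two days after chemical exposure began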
Summary of the method: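 Neurite number per cell from high-content imaging of betaIII-tubulin immunostaining, with Hoechst nuclear counterstain.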

CCCCCC(C)(CC)C(=O)NC (centres undefined)
outcome [1]: inactive
AC50 [2]: 74.5 µM (active)
AC50 [3]: 50 µM (active)
outcome [4]: inactive
AC50 [5]: 50 µM (active)
outcome [6]: inactive
outcome [7]: inactive
outcome [8]: inactive
outcome [9]: inactive
outcome [10]: inactive
outcome [11]: inactive
AC50 [12]: 9.92 µM (active)
outcome [13]: inactive
outcome [14]: inactive
outcome [15]: inactive
AC50 [16]: 50 µM (active)
outcome [17]: inactive
outcome [18]: inactive
outcome [19]: inactive
AC50 [20]: 85.3 µM (active)
outcome [21]: inactive
outcome [22]: inactive
outcome [23]: inactive
outcome [24]: inactive
